GSIS activator = GLuc luminescence reporter in INS-1E cells, primary screen for activators of glucose-dependent secretion of insulin; INS-1E GLuc reporter insulin secretion, 2-3 h; activation, % at 16.6 µM; AID 743287, 2014; 0.61% of 370,000 active;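 active means lowest replicate activation of at least 40%, so every replicate reaches that level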
Neddylation inh = inhibitors of cullin neddylation, primary screen, biochemical, TR-FRET, uHTS, NAE and Ubc12. inhibition, % at 25 µM. NEDD8-conjugating enzyme Ubc12 (Homo sapiens) + NEDD8-activating enzyme E1 regulatory …. AID 651699, 2012. 0.58% of 360,000 active; in the data active means inhibition above about 36%
Vif inh = HIV Vif self-association inhibitors, primary screen, imaging, HEK293T, single point. AID 602346, 2012. HEK293T cells, Vif self-association by quenched fluorescence, 24 h. inhibition, % at 7.49 µM. 0.35% of 340,000 active; in the data active means inhibition above about 50%, passing the limit was not always enough; inconclusive means no clear call, values can overlap the other calls; inactive means below about 31%
Bfl-1 A1 inh = caspase 3/7 activation in MEF A1-2A-BIM cells, primary screen, A1 inhibitor project, cell-based, luminescence, HTS; caspase activation, % (no concentration beside the values); 0.066% of 330,000 active; AID 2462, 2010; Caspase-Glo 3/7 luminescence, 3 h; percent of clofoctol response, vehicle zero;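 active means over half of replicate activation scores above 10%, or exactly half above 10 with the replicate mean above 10; inconclusive means replicate mean below 10 yet half the replicates above 10; inactive means over half of replicates below 10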
dFosB activator = activators of delta FosB homodimer, primary screen, biochemical, fluorescence polarization, TAMRA-CDK5 oligo, single point | Protein FosB (Mus musculus), P13346 | purified delta FosB; percent of positive-control signal above neutral wells | activation, % at 25 µM | 0.99% of 340,000 active | AID 493131, 2011;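 active means mean activation above about 17%, with every replicate also reaching it, limit read from the data, passing the limit was not always enough; inconclusive means only one of the two conditions met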
Target sequence (P13346 whole entry, looked up): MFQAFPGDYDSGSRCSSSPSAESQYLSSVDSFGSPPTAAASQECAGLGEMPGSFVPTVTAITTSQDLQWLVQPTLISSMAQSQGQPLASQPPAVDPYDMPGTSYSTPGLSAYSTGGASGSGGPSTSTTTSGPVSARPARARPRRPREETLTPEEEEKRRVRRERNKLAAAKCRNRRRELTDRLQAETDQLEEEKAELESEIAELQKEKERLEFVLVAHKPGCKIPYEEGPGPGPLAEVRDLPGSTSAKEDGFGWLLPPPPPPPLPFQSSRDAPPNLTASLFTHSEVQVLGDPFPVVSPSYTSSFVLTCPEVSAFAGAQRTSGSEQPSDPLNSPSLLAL
Hits are given with their value; n = inactive; u = inconclusive; x = not tested or not shown; + = active, no number; ! = not active in a repeat. Only some compounds are listed: those with a hit (about 1.9% of all), similar ones and a draw of the others.

SMILES	GSIS activator	Neddylation inh	Vif inh	Bfl-1 A1 inh	dFosB activator
O=C(CCNC(=O)c1ccco1)Nc1ccc(C(F)(F)F)cc1	n	n	n	n	n
COc1cccc(S(=O)(=O)N[C@H]2CC[C@H](CCNC(=O)Nc3cc(F)ccc3F)O[C@H]2CO)c1	n	x	x	x	x
CN1CCCCCC1C(=O)N1CCC(N2CCC(C(=O)N3CCOCC3)CC2)CC1 (stereo unspecified)	49	n	n	n	n
Cc1nc(S(=O)(=O)Cc2ccc(Cl)cc2)nc2c1CCC2	n	n	n	n	n
Fc1ccc(-c2n[nH]c(=S)c3ccccc23)cc1	n	n	52	n	n
Cc1ccsc1/C=N/n1c(-c2ccccc2)n[nH]c1=S	n	n	n	n	n
C[C@@H]1CN([C@@H](C)CO)C(=O)c2cc(Br)cnc2O[C@H]1CN(C)C(=O)C1CC1	46!	n	n	x	x
c1cc2c3c(cccc3c1)NC(c1ccc3c(c1)OCO3)N2	n	n	n	n	36
CC(C)(C)c1ccc(C(=O)NCCCNC(=O)c2ccco2)cc1	n	n	n	n	n
CC(=O)Nc1nc(C)c(-c2csc(Nc3ccc(O)cc3)n2)s1	x	n	61	n	n
CC1=Nc2cccc3cccc(c23)N1	x	n	n	n	n
c1ccc2c(c1)ccc1nnc(-c3ccc4c(c3)OCO4)n12	x	46.1	n	n	n
Cc1cccn2c(=O)c3cc(C(=O)N4CCCCC4)sc3nc12	n	x	n	n	n
COc1ccc(CNC(=O)CCC(=O)c2ccc(F)cc2)cc1OC	x	n	n	n	n
CCCNC(=O)N1[C@H](C#N)[C@H](c2ccccc2-c2ccc(OC)cc2)[C@@H]1CO	n	x	x	x	x
O=C(N/N=C/c1sc(N2CCOCC2)nc1-c1ccccc1)c1cccc(S(=O)(=O)N2CCOCC2)c1	n	37	n	n	n
CC(=O)N1CCC2(CC1)C/C(=N\NC(=S)Nc1ccccc1C)c1cc(O)ccc1O2	n	x	n	n	n
COC(=O)C1=C(C)N(Cc2ccc(C(F)(F)F)cc2)C(=NCc2ccccc2)NC1c1cccc(C(F)(F)F)c1 (stereo unspecified)	158	x	x	x	x
C[C@@H]1CN([C@@H](C)CO)C(=O)c2cc(NS(=O)(=O)c3cccs3)ccc2O[C@@H](C)CCCCO[C@@H]1CN(C)Cc1ccccc1	n	x	x	x	x
Clc1ccc2c(N/N=C/c3cccc(Br)c3)ccnc2c1	n	n	n	n	52
O=C(COc1ccccc1)NC(=S)Nc1cccc(NC(=O)c2ccccc2Cl)c1	n	n	n	n	n
CN1CCN(C(=O)c2ccc3nc(-c4ccccc4)c(-c4ccccc4)nc3c2)CC1	n	55	n	n	n
CCc1ccc(C2C(C#N)=C(N)SC(N)=C2C#N)s1	x	n	77	n	n
COC(=O)CSc1nc2ccccc2nc1SCC(=O)OC	67	n	x	n	n
CCOc1ccc(Nc2ccnc3cc(Cl)ccc23)cc1	n	n	n	n	n
SMILES	GSIS activator	Neddylation inh	Vif inh	Bfl-1 A1 inh	dFosB activator
Cc1cccc(CS(=O)(=O)c2ncc(Cl)c(C(=O)Nc3c(C)cccc3C)n2)c1	80	n	n	x	n
COc1cc(C(=O)NCCc2cn3ccc(C)cc3n2)cc(OC)c1OC	x	n	96	n	n
Cc1ccc(-c2nc(NC(=O)c3nn(C)cc3[N+](=O)[O-])sc2C)cc1	n	n	x	11	n
CCCN1CCN(C(c2cc3cc(OCC)ccc3[nH]c2=O)c2nnnn2C2CCCCC2)CC1 (stereo unspecified)	x	45.2	n	n	n
C=CCn1c(=N)c(C(=O)NCCCOC)cc2c(=O)n3cccc(C)c3nc21	x	n	n	n	n
Cc1cncn1CCc1nc2c3ccccc3nc(SCC(=O)Nc3cccc(Cl)c3)n2n1	n	n	n	n	n
CO[C@@H]1CN(C)C(=O)c2cc(NC(C)=O)ccc2OC[C@@H](C)N(C(=O)C2CCC2)C[C@H]1C	n	x	x	x	x
COc1cccc(N2CCN(C(=O)c3cccn4c(=O)c5c(C)c(C)sc5nc34)CC2)c1	n	38.3	n	n	n
O=C(O)CSCC(=O)Nc1ccc(-c2nc3ccccc3s2)cc1	n	x	n	n	n
CCC(=O)NC(=S)Nc1ccc(NC(=O)COc2ccc(Cl)c(C)c2)cc1	x	n	n	n	n
CCCn1c(C)cc(/C=C(\C#N)C(=O)OCC(=O)Nc2ccc(OC)c(Cl)c2)c1C	n	x	n	n	n
Cc1ccc(/C=C2/SC(=S)N(c3ccc(S(=O)(=O)Nc4nccs4)cc3)C2=O)cc1	n	n	n	n	n
CN(C)c1ccc(/C=C/C(=O)c2ccc3c(c2)OCO3)cc1	x	n	+	n	n
CCN1[C@@H]2c3ccc(-c4ccncc4)c(=O)n3C[C@@H]2[C@@H](CO)[C@@H]1C(=O)Nc1ccccc1	n	x	x	x	x
COC(=O)C[C@@H]1CC[C@H]2[C@@H](COc3ccc(NS(C)(=O)=O)cc3C(=O)N2C)O1	n	x	x	x	x
Cc1noc(C)c1NC(=O)Nc1cccc2c1O[C@@H](CN(C)C(=O)Nc1ccccc1)[C@@H](C)CN([C@@H](C)CO)C2=O	n	x	x	x	x
N#CC1=C(N)Nc2ncnn2C1c1ccccc1 (stereo unspecified)	x	x	x	n	x
Cc1ccc(/C=C/C(=O)O)cc1S(=O)(=O)N1CCCc2ccccc21	n	n	n	n	n
CCCCN(C)CC(O)Cn1cc(/C=C/C(=O)c2ccc(C)cc2)c2ccccc21 (stereo unspecified)	n	n	n	n	26
CC1Cc2c([nH]c3ccccc23)C(=O)N1 (stereo unspecified)	n	49.8	n	n	n
O=C(Nc1nc2nc(-c3ccccc3)cc(-c3ccccc3)n2n1)c1ccco1	x	x	x	n	68
COc1ccc(NC(=O)N2C[C@@H]3N[C@H](C2)C3c2ccc(-c3cccc(F)c3)cc2)cc1 (stereo partly specified)	n	x	x	x	x
Cc1ccc(/C=N/c2sc3c(c2C#N)CCC3)s1	x	n	53	n	n
O=C(CCN1CCOCC1)c1ccc(N2CCCCC2)cc1	51	n	n	n	n
CN(C)S(=O)(=O)c1cccc(C(=O)NC2CCSc3ccccc32)c1 (stereo unspecified)	n	n	99	n	n
CCOC(=O)C(=O)Nc1ccc(S(=O)(=O)Nc2ncccn2)cc1	n	n	x	n	n
CC(C)NC(=O)N(C)C[C@@H]1Oc2ccccc2CC(=O)N(C)C[C@@H]1C	n	x	x	x	x
C[C@@H]1CN([C@H](C)CO)C(=O)Cc2cc(NC(=O)C3CC3)ccc2O[C@@H]1CN(C)Cc1ccc(Oc2ccccc2)cc1	n	x	x	x	x

Bioassay records (PubChem BioAssay)
